# Test results published in article PMC7862700, “An all-to-all approach to the identification of sequence-specific readers for epigenetic DNA modifications on cytosine”.
# What was measured:
# Assay in all cases: DAPPL (digital affinity profiling via proximity ligation, sequencing); 10 mM Tris-HCl pH 7.5, 50 mM NaCl, 1 mM DTT, 4% glycerol, room temperature, 30 min; GST-TFs on glutathione beads, 16-mer random dsDNA library, 0.1% formaldehyde crosslink after washing; high values mean tight binding
# FLI1 = target: T1, FLI1 (Homo sapiens, UniProt Q01543 1-452); details: protein: recombinant; tags: N-terminal GST; dsDNA, one strand shown
# T1 sequence: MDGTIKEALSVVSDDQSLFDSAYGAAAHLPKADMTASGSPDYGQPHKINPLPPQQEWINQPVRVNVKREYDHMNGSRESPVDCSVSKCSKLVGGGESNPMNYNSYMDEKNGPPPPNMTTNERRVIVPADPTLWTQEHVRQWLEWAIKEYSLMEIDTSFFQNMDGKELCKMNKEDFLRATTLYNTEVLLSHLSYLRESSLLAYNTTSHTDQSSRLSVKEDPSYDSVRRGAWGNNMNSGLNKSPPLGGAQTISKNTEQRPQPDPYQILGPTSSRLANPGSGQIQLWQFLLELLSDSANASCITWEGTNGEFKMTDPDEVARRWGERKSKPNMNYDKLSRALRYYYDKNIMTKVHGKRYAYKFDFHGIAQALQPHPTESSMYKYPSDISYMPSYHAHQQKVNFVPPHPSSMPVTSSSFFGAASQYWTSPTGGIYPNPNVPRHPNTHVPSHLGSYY
# Method in brief: (§1)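 Sequencing on an Illumina NextSeq500 followed washing, crosslinking with 0.1% formaldehyde, proximity ligation (BsaI/T4 ligase, 1 h, 37 °C) and PCR amplification of pools that had been incubated for 30 min at room temperature with 200 nmole of a random double-stranded 16-mer DNA library in Tris/NaCl/DTT/glycerol buffer. Each pool held DNA-barcoded human transcription factors, expressed in yeast as GST fusions and captured on glutathione beads, plus a tag-only sample. Binding signal is a hexamer's read frequency for a factor divided by its frequency in the tag-only sample.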
# ELK1 = target: T2, ELK1 (Homo sapiens, UniProt P19419 1-428); details: protein: recombinant; tags: N-terminal GST; dsDNA, one strand shown
# T2 sequence: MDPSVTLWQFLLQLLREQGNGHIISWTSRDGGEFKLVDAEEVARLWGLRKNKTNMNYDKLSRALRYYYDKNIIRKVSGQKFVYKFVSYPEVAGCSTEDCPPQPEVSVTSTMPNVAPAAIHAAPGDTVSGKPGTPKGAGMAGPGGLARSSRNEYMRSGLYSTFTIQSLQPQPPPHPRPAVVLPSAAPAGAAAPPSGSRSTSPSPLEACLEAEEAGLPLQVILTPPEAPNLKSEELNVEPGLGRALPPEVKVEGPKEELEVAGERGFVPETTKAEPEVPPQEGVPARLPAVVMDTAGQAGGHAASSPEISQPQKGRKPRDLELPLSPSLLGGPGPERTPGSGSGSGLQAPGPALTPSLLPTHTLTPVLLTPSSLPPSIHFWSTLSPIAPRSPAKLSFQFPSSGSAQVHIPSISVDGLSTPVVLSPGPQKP
# Method in brief: as §1
# GABPA = target: T3, GABPA (Homo sapiens, UniProt Q06546 1-454); details: protein: recombinant; tags: N-terminal GST; dsDNA, one strand shown
# T3 sequence: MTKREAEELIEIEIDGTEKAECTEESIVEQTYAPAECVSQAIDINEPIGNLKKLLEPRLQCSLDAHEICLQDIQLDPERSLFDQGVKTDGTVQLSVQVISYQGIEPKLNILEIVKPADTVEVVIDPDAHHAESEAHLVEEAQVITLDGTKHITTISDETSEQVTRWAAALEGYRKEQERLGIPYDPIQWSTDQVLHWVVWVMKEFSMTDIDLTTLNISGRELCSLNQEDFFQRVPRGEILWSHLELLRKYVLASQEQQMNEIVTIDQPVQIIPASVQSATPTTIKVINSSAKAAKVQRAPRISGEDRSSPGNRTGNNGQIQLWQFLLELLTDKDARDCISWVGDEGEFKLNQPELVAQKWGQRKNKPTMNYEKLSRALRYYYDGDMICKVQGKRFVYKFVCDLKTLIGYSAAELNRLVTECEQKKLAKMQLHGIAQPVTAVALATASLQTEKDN
# Method in brief: as §1
# ERG = target: T4, ERG (Homo sapiens, UniProt P11308 1-479); details: protein: recombinant; tags: N-terminal GST; dsDNA, one strand shown
# T4 sequence: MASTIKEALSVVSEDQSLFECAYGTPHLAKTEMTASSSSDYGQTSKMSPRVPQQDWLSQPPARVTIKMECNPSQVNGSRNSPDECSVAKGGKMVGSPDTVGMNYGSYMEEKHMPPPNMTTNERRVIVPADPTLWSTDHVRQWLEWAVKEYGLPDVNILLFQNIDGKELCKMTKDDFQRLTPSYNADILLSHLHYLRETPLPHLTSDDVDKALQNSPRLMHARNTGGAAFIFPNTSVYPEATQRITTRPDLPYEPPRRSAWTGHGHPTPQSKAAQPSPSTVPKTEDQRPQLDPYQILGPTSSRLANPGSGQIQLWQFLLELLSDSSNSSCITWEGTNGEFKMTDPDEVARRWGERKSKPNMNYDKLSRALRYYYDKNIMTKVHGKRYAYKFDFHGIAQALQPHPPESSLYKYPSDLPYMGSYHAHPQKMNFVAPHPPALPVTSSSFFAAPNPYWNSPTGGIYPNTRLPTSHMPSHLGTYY
# Method in brief: as §1
# ELF1 = ELF1 (Homo sapiens, UniProt P32519 1-619); details: protein: recombinant; tags: N-terminal GST; dsDNA, one strand shown
# ELF1, sequence (P32519 whole entry): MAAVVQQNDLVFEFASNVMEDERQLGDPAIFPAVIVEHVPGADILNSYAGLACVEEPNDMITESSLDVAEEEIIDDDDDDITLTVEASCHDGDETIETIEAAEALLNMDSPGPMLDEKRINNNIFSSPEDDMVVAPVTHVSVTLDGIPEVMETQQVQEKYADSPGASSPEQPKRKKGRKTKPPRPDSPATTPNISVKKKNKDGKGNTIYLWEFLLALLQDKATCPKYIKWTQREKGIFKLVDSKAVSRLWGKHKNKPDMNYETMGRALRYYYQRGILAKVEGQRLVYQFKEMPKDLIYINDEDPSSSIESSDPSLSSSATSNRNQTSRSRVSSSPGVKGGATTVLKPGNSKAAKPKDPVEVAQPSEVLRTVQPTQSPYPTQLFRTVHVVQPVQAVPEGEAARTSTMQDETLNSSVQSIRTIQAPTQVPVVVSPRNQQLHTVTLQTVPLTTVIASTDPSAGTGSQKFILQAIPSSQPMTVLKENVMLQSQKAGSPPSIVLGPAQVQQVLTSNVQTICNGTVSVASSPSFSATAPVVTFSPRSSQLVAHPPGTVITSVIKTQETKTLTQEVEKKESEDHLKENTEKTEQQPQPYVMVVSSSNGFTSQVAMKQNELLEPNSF
# Method in brief: as §1
# EHF = target: T5, EHF (Homo sapiens, UniProt Q9NZC4 1-300); details: protein: recombinant; tags: N-terminal GST; dsDNA, one strand shown
# T5 sequence: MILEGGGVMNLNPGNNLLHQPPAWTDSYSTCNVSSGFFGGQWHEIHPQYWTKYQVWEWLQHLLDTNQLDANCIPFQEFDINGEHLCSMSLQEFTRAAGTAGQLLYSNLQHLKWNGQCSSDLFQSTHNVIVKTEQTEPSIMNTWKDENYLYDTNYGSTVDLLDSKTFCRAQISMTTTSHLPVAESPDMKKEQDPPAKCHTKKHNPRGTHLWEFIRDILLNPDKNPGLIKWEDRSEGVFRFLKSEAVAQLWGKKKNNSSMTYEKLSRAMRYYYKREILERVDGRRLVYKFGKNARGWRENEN
# Method in brief: as §1
# SPI1 = SPI1 (Homo sapiens, UniProt P17947 1-270); details: protein: recombinant; tags: N-terminal GST; dsDNA, one strand shown
# Method in brief: as §1
# SPIB = SPIB (Homo sapiens, UniProt Q01892 1-262); details: protein: recombinant; tags: N-terminal GST; dsDNA, one strand shown
# SPIB, sequence (Q01892 whole entry): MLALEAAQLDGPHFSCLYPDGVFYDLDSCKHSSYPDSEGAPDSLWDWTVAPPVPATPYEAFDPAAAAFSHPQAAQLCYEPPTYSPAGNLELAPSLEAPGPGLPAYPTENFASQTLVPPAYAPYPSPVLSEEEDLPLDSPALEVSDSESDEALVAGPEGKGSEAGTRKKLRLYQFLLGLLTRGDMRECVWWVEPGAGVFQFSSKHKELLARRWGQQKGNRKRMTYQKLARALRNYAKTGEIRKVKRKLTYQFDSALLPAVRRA
# Method in brief: as §1
# ELK3 = target: T6, ELK3 (Homo sapiens, UniProt P41970 1-407); details: protein: recombinant; tags: N-terminal GST; dsDNA, one strand shown
# T6 sequence: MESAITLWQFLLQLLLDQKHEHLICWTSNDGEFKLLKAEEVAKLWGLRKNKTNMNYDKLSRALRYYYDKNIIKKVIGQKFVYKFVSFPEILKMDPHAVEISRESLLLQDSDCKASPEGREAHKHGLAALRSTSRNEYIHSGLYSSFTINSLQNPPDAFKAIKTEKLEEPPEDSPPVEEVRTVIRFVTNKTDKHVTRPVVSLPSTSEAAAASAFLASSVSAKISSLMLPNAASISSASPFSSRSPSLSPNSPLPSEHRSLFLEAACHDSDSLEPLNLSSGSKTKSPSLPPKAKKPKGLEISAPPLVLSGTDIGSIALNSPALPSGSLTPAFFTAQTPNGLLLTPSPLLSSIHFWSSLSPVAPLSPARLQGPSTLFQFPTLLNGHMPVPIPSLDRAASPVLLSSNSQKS
# Method in brief: as §1
# FEV = target: T7, FEV (Homo sapiens, UniProt Q99581 1-238); details: protein: recombinant; tags: N-terminal GST; dsDNA, one strand shown
# T7 sequence: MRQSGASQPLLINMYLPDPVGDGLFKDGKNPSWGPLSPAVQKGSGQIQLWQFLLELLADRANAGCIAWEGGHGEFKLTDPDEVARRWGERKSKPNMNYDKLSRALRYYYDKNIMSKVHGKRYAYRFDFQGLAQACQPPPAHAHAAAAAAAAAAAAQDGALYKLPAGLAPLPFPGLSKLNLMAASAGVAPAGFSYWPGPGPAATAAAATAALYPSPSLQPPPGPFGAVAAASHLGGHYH
# Method in brief: as §1
# ETV5 = ETV5 (Homo sapiens, UniProt P41161 1-510); details: protein: recombinant; tags: N-terminal GST; dsDNA, one strand shown
# ETV5, sequence (P41161 whole entry): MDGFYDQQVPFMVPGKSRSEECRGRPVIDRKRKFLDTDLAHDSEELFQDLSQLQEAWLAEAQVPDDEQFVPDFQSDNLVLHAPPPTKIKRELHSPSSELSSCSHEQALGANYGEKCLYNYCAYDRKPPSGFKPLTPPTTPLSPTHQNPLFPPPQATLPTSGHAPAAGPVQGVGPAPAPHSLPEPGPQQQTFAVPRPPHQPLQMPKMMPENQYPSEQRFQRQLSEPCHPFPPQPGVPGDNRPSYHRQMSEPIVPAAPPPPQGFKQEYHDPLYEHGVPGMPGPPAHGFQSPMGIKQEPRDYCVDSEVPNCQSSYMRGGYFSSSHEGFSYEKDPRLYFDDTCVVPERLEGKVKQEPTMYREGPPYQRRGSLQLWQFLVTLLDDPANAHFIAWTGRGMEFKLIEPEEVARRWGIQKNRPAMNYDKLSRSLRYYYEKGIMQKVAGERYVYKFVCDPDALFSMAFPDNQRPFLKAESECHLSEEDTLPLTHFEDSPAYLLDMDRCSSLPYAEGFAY
# Method in brief: as §1
# HSF1 = HSF1 (Homo sapiens, UniProt Q00613 1-529); details: protein: recombinant; tags: N-terminal GST; chain copies: 3; dsDNA, one strand shown
# HSF1, sequence (Q00613 whole entry): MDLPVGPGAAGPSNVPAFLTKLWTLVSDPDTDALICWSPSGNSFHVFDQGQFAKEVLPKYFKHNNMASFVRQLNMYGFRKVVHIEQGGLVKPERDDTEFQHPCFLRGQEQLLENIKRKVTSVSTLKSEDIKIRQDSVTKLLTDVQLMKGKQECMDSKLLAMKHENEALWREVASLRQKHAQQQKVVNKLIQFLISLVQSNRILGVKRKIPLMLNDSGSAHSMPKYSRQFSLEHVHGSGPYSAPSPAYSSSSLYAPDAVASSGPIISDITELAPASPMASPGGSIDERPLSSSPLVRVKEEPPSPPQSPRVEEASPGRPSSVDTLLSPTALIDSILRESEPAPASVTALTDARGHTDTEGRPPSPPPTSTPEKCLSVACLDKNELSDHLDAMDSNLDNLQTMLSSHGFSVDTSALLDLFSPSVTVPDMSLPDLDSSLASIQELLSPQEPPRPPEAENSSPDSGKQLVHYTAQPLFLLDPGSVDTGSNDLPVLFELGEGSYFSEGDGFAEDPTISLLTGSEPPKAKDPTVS
# Method in brief: as §1
# SPIC = target: T8, SPIC (Homo sapiens, UniProt Q8N5J4 1-248); details: protein: recombinant; tags: N-terminal GST; dsDNA, one strand shown
# T8 sequence: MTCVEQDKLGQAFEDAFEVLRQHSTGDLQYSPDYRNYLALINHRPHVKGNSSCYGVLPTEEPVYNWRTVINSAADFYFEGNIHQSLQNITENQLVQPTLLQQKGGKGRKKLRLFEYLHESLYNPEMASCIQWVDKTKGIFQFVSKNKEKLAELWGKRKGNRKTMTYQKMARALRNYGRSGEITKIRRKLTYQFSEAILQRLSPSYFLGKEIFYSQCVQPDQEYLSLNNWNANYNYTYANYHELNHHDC
# Method in brief: as §1
# ELF4 = ELF4 (Homo sapiens, UniProt Q99607 1-663); details: protein: recombinant; tags: N-terminal GST; dsDNA, one strand shown
# ELF4, sequence (Q99607 whole entry): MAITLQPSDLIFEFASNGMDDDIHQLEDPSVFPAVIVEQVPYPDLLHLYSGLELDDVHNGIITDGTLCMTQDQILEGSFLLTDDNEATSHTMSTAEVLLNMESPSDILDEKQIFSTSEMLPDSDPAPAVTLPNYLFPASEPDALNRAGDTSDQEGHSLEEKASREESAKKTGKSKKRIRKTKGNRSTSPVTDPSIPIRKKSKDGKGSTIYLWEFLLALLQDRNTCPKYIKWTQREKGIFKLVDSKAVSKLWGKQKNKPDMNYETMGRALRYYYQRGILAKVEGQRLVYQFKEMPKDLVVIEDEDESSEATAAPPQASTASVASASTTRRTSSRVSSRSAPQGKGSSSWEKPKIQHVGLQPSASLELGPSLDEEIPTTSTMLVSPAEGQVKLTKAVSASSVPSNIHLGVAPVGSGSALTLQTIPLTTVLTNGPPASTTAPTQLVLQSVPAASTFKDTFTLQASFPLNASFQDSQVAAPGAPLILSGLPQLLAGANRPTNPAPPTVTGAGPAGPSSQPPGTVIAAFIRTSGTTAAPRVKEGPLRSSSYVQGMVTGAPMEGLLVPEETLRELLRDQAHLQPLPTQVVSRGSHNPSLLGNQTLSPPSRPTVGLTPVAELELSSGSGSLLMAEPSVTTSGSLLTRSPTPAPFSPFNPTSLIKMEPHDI
# Method in brief: as §1
# ELK4 = target: T9, ELK4 (Homo sapiens, UniProt P28324-2 1-405); details: protein: recombinant; tags: N-terminal GST; dsDNA, one strand shown
# T9 sequence: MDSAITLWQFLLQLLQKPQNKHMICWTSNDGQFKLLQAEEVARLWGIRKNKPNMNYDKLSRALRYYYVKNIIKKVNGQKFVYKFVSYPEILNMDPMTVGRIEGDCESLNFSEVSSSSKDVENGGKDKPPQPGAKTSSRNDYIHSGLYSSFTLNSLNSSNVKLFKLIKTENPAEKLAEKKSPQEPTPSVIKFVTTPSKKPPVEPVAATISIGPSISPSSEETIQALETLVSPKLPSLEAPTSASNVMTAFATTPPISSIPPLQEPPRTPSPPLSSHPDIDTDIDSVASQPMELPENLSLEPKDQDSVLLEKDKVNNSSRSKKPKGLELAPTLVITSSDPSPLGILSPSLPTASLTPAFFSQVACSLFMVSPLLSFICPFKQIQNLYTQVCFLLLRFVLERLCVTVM
# Method in brief: as §1
# ETV2 = target: T10, ETV2 (Homo sapiens, UniProt O00321 1-342); details: protein: recombinant; tags: N-terminal GST; dsDNA, one strand shown
# T10 sequence: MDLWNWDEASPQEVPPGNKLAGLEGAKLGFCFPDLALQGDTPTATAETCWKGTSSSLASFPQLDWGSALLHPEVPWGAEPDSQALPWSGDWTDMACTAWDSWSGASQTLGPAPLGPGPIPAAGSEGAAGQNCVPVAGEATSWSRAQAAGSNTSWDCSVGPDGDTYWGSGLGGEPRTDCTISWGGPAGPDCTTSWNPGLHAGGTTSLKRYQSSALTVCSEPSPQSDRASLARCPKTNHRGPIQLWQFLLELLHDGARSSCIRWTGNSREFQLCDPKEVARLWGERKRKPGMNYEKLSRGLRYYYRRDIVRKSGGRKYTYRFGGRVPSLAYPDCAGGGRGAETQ
# Method in brief: as §1
# ELF3 = target: T11, ELF3 (Homo sapiens, UniProt P78545 1-371); details: protein: recombinant; tags: N-terminal GST; dsDNA, one strand shown
# T11 sequence: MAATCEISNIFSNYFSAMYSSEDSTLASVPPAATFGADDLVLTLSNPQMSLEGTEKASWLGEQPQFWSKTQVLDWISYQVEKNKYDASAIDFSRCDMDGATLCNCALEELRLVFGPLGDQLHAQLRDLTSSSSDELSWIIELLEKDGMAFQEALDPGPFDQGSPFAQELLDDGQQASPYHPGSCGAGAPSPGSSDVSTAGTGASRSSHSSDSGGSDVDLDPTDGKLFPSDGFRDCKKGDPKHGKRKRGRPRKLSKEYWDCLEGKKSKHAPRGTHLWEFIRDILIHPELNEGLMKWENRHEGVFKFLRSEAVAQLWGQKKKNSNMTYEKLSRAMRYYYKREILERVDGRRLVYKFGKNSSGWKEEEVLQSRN
# Method in brief: as §1
# CRX = CRX (Homo sapiens, UniProt O43186 1-299); details: protein: recombinant; tags: N-terminal GST; dsDNA, one strand shown
# CRX, sequence (O43186 whole entry): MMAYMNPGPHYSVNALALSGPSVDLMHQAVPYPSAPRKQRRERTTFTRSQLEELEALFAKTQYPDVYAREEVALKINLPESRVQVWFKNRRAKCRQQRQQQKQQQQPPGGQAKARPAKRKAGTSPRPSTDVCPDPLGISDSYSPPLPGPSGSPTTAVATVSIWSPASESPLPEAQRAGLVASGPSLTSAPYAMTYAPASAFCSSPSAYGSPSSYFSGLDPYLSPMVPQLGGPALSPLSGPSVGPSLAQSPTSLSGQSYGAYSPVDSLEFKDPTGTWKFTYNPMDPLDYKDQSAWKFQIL
# Method in brief: as §1
# ETV1 = ETV1 (Homo sapiens, UniProt P50549 1-477); details: protein: recombinant; tags: N-terminal GST; dsDNA, one strand shown
# ETV1, sequence (P50549 whole entry): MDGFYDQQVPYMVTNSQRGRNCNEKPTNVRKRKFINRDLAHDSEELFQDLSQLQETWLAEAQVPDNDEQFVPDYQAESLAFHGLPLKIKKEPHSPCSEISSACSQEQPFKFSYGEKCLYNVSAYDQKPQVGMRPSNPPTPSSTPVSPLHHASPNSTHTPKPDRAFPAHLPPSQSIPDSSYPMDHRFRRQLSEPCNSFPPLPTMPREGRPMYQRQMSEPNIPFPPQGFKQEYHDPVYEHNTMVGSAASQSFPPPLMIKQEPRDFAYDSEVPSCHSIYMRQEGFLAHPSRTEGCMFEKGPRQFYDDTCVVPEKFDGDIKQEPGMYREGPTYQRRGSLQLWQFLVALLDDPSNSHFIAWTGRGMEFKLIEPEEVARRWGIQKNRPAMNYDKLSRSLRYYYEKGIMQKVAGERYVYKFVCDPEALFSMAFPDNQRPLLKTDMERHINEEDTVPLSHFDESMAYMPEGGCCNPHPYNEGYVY
# Method in brief: as §1
sequence,measurement,setting,value
ATGATA,binding signal,FLI1,"1.22 fold enrichment (6-mer frequency, TF over GST control)"
same,binding signal,ELK1,"1.23 fold enrichment (6-mer frequency, TF over GST control)"
same,binding signal,GABPA,"1.16 fold enrichment (6-mer frequency, TF over GST control)"
same,binding signal,ERG,"1.26 fold enrichment (6-mer frequency, TF over GST control)"
same,binding signal,ELF1,"1.24 fold enrichment (6-mer frequency, TF over GST control)"
same,binding signal,EHF,"1.32 fold enrichment (6-mer frequency, TF over GST control)"
same,binding signal,SPI1,"1.2 fold enrichment (6-mer frequency, TF over GST control)"
same,binding signal,SPIB,"1.21 fold enrichment (6-mer frequency, TF over GST control)"
same,binding signal,ELK3,"1.34 fold enrichment (6-mer frequency, TF over GST control)"
same,binding signal,FEV,"1.25 fold enrichment (6-mer frequency, TF over GST control)"
same,binding signal,ETV5,"1.17 fold enrichment (6-mer frequency, TF over GST control)"
same,binding signal,HSF1,"1.23 fold enrichment (6-mer frequency, TF over GST control)"
same,binding signal,SPIC,"1.07 fold enrichment (6-mer frequency, TF over GST control)"
same,binding signal,ELF4,"1.26 fold enrichment (6-mer frequency, TF over GST control)"
same,binding signal,ELK4,"1.27 fold enrichment (6-mer frequency, TF over GST control)"
same,binding signal,ETV2,"1.2 fold enrichment (6-mer frequency, TF over GST control)"
same,binding signal,ELF3,"1.21 fold enrichment (6-mer frequency, TF over GST control)"
same,binding signal,CRX,"1.39 fold enrichment (6-mer frequency, TF over GST control)"
same,binding signal,ETV1,"1.17 fold enrichment (6-mer frequency, TF over GST control)"
